Measured values taken from PubChem BioAssay (NCATS).
Several values for one entry are separate records, joined by “and”; a condition that tells them apart may be missing. Equal entries are not always repeated. Results filed as inconclusive are left out. More than one record can exist for a structure, and the calls need not agree. Activity calls are given as the source filed them. Unless noted, calls come from the whole dose curve; as a rule, active = well fitted curve in the direction sought with a large enough effect; inconclusive = small, poorly fitted or top-dose-only effect, or another doubt; inactive = no such curve, though single readings can be large; an effect the other way counts as inactive or inconclusive.

What was measured:
[1] = molecular target: 3',5'-cyclic-AMP phosphodiesterase 4B (Homo sapiens) (UniProt Q07343); assay: qHTS Assay for Inhibitors of PDE-IV (AID 607; active = well fitted activation curve with a large enough effect in the main read-out, with a control signal flat, not every such curve was filed as active; note: % of control where 0% means no effect)
Chain of 3',5'-cyclic-AMP phosphodiesterase 4B (Homo sapiens) (Q07343 whole entry, looked up): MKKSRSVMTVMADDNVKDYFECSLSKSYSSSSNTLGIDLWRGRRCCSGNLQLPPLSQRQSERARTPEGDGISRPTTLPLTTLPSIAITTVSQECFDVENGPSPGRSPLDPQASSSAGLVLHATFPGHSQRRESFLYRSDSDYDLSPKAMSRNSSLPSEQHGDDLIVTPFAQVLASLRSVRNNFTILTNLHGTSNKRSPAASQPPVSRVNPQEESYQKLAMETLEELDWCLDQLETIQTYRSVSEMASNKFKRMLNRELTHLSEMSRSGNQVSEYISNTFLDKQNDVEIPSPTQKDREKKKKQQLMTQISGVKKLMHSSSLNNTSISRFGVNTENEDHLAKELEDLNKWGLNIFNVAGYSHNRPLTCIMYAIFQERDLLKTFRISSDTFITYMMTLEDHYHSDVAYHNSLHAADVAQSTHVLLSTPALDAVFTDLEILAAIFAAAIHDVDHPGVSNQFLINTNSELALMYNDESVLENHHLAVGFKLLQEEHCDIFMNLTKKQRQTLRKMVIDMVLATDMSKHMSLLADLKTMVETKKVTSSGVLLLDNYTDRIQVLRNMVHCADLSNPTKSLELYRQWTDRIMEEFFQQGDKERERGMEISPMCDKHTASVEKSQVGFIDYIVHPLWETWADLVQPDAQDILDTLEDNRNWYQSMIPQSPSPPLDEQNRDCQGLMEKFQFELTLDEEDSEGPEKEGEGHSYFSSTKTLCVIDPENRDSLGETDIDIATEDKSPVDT
Method in brief: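 The readout is membrane depolarisation from a cAMP-sensing CNG channel, detected with a potential dye at ex 535/em 590. Cells were HEK293-derived (endogenous PDE-IV) at 1000 cells/well, titrated up to 22.9 uM final.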

[2] = molecular target: Guanine nucleotide-binding protein G(i) subunit alpha-1 (Homo sapiens) (UniProt P63096); assay: qHTS Assay for Inhibitors of RGS12 GoLoco Motif Activity (Green Fluorophore) (AID 879);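 note: 0% = labeled peptide with Gαi1 and full inhibition = labeled peptide alone without protein; negative values mean loss of peptide binding seen as reduced polarization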
Chain of Guanine nucleotide-binding protein G(i) subunit alpha-1 (Homo sapiens) (P63096 whole entry, looked up): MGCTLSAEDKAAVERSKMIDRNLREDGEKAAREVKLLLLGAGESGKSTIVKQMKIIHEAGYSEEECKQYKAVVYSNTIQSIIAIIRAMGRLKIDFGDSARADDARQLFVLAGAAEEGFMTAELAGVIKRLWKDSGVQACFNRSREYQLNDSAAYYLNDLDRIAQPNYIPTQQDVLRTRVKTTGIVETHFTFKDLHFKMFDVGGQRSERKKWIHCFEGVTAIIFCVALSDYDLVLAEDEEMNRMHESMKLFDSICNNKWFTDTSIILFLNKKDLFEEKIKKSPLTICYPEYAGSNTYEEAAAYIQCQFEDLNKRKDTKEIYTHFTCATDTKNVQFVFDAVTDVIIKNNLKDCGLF
Method in brief: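 Fluorescence polarization assay: 50 nM Gαi1 with 10 nM FITC-labeled RGS12 GoLoco peptide in 10 mM Tris pH 7.5, 150 mM NaCl, 0.1 mM GDP, 0.05% NP40, 10 min at room temperature with compound.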

[3] = molecular target: Cytochrome P450 2C9 (Homo sapiens) (UniProt P11712); assay: qHTS Assay for Inhibitors and Substrates of Cytochrome P450 2C9 (AID 883); note: nearly all actives have a fitted effect of over 60% in size; note: potency is the fitted concentration of half-maximal effect
Chain of Cytochrome P450 2C9 (Homo sapiens) (P11712 whole entry, looked up): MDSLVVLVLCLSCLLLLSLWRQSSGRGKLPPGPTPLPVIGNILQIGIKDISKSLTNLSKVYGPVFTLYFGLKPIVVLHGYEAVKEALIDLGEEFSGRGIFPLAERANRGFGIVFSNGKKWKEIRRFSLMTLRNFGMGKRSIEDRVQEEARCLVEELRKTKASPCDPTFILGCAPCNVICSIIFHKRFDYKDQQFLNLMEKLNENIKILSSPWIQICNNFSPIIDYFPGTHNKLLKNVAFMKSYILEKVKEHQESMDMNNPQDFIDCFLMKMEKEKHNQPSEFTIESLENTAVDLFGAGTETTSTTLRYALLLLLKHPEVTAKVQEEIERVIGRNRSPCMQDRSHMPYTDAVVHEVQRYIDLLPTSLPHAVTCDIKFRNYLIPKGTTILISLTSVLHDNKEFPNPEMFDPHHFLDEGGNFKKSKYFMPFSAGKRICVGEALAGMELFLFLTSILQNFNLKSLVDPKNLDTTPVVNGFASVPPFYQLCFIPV
Method in brief: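 10nM CYP2C9 + 100uM Luciferin-H (=KM), 25mM KPO4; cpd 10 min 37C; NADPH regen, 60 min 37C; stop/detect with P450 Glo-Buffer 20 min; luminescence. Norm. to 57uM sulphaphenazole as full inhibition.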

[4] = molecular target: Cytochrome P450 3A4 (Homo sapiens) (UniProt P08684); assay: qHTS Assay for Inhibitors and Substrates of Cytochrome P450 3A4 (AID 884); note: % is set by controls: 0 for no effect and ±100 for the full control effect; nearly all actives have a fitted effect of over 50% in size
Chain of Cytochrome P450 3A4 (Homo sapiens) (P08684 whole entry, looked up): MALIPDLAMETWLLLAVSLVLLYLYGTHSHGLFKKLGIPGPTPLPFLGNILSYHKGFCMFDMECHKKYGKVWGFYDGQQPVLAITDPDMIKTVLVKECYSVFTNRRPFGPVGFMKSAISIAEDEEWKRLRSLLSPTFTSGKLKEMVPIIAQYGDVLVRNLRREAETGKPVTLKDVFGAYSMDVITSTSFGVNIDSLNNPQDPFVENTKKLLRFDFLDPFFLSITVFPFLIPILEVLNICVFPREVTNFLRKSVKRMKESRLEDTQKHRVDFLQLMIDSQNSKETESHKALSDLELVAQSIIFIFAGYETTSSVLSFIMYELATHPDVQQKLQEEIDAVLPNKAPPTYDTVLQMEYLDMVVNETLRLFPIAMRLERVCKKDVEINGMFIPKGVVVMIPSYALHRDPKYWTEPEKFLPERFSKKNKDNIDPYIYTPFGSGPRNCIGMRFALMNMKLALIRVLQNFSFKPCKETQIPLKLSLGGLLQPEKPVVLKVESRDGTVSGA
Method in brief: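 20 nM human CYP3A4 with 25 uM Luciferin-PPXE (at KM) in 200 mM KPO4, preincubated 10 min with compound; NADPH regeneration started a 60 min RT reaction. Luciferin detected by luminescence, normalized to 57 uM ketoconazole as full inhibition.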

[5] = molecular target: Cytochrome P450 2D6 (Homo sapiens) (UniProt P10635); assay: qHTS Assay for Inhibitors and Substrates of Cytochrome P450 2D6 (AID 891); note: nearly all actives have a fitted effect of over 60% in size; note: potency is the fitted concentration of half-maximal effect
Chain of Cytochrome P450 2D6 (Homo sapiens) (P10635 whole entry, looked up): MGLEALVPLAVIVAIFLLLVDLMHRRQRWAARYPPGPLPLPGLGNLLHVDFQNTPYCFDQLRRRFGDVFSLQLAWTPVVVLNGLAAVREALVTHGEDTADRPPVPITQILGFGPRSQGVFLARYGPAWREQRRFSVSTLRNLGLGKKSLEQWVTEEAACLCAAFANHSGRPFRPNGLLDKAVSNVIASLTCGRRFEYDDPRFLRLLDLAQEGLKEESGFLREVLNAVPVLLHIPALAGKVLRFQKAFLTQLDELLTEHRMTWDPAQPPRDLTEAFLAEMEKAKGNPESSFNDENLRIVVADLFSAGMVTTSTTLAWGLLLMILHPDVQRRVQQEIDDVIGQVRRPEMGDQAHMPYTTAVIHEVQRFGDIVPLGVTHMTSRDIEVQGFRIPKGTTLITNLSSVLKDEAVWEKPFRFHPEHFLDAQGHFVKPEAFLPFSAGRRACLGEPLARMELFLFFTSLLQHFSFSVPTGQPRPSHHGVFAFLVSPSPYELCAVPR
Method in brief: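 Human CYP2D6 (5 nM) with 30 uM Luciferin-ME EGE (at Km) in 100 mM KPO4, compound preincubated 10 min, then NADPH regeneration system for 60 min at room temperature. Luciferin read by luminescence; normalized to 1.43 uM quinidine.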

[6] = molecular target: Cytochrome P450 2C19 (Homo sapiens) (UniProt P33261); assay: qHTS Assay for Inhibitors and Substrates of Cytochrome P450 2C19 (AID 899); note: nearly all actives have a fitted effect of over 60% in size; note: potency is the fitted concentration of half-maximal effect
Chain of Cytochrome P450 2C19 (Homo sapiens) (P33261 whole entry, looked up): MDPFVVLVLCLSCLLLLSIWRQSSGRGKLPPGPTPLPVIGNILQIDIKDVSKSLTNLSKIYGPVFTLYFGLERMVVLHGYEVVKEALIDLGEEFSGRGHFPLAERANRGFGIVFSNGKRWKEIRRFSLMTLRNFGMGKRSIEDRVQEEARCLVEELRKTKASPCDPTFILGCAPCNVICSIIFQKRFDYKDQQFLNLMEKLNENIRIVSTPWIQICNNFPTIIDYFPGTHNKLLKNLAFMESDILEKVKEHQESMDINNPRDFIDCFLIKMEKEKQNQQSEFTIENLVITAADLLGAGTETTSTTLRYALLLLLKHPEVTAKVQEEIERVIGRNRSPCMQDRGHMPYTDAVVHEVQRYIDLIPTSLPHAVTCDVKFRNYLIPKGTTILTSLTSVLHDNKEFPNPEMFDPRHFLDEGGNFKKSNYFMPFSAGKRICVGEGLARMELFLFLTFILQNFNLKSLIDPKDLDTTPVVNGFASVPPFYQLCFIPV
Method in brief: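 Luminescent read-out of luciferin formed from Luciferin-H EGE (10uM, equal to KM). Enzyme 5nM in 50mM KPO4; compound added, 10 min at 37C, then NADPH regenerating system for 60 min at 37C. Full inhibition defined by 57uM ketoconazole.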

[7] = qHTS Assay for Identification of Small Molecule Antagonists for NFkB Signaling Pathway (AID 895; active = well fitted inhibition curve with a large enough effect in the signal ratio, with a control signal flat, not every such curve was filed as active; the % refers to the signal ratio; note: potency is the fitted concentration of half-maximal effect)
Method in brief: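 ME-180 NFkB-bla cells (beta-lactamase under NFkB response element), plated overnight, treated with compound then 10 pM TNF alpha (about EC50) for 5 hrs at 37 C. LiveBLAzer FRET read at 460/530 nm emission, 405 nm excitation.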

[8] = molecular target: Cytochrome P450 3A4 (Homo sapiens) (UniProt P08684); assay: qHTS Assay for Activators of Cytochrome P450 3A4 (AID 885); note: nearly all actives have a fitted effect of over 65% in size; note: potency is the fitted concentration of half-maximal effect
Method in brief: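 Steps: enzyme/substrate mix dispensed; compound added, 10 min RT; NADPH regeneration solution added, 60 min RT; luciferin detection buffer stops reaction; 20 min later luminescence measured.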

[9] = Cellular Toxicity (caspase-3) HepG2 (AID 654);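 note: cells exposed to compound for 16 hours before reading; 0% = DMSO alone and 100% = caspase signal from 100 µM tamoxifen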
Method in brief: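 HepG2 cells (1500/well) were treated 16 h at 37 °C in complete medium, then caspase 3/7 activity was read by Caspase-Glo luminescence. Data were normalized to DMSO and 100 uM tamoxifen; AC50 came from Hill-equation fits of qHTS concentration-response.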

[10] = Cellular Toxicity (caspase-3) Jurkat (AID 655);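 note: cells exposed to compound for 16 h at 37 °C before reading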; note: potency is the fitted concentration of half-maximal effect
Method in brief: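 Jurkat cells (5000/well) in complete medium exposed 16 h at 37 C; caspase-3/7 activity read by Caspase-Glo luminescence after 20 min at room temperature. Normalized to DMSO and 100 uM tamoxifen; AC50 from Hill fits.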

[11] = Cellular Toxicity (caspase-3) HUV-EC-C (AID 656);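 note: 0% = DMSO basal and 100% = 100 µM tamoxifen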
Method in brief: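 HUV-EC-C cells (1000/well) in complete medium, compound-treated 16 h at 37 °C; caspase-3/7 activity read by Caspase-Glo 3/7 luminescence. Normalized to DMSO (basal) and 100 uM tamoxifen (100%); AC50 from Hill-equation concentration-response fits.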

[12] = Cellular Toxicity (caspase-3) SHSY5Y (AID 657)
Method in brief: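 SH-SY5Y human neuroblastoma cells, 1500/well, exposed to compound for 16 hours at 37 °C in complete medium. Caspase-3/7 activity read by Caspase-Glo luminescence after 1 hr at room temperature, normalized to DMSO and 10 uM staurosporine; AC50 from Hill fit.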

[13] = Cellular Toxicity (caspase-3) BJ (AID 658);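 note: 0% = DMSO basal and 100% = 10 µM staurosporine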
Method in brief: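 BJ human foreskin fibroblasts, 1000 cells/well, treated 16 hours at 37 °C in complete medium; caspase 3/7 activity by Caspase-Glo luminescence after 1 hr at room temperature. Normalized to DMSO and 10 uM staurosporine; AC50 from Hill fits.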

[14] = Cellular Toxicity (caspase-3) MRC-5 (AID 659); settings: Potency: caspase-3 activation; note: potency is the fitted concentration of half-maximal effect;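 for caspase-3 activation: 0% = DMSO basal and 100% = 10 µM staurosporine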
Method in brief: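 MRC-5 human normal lung fibroblasts, 1500 cells/well, treated 16 h at 37 °C in complete medium. Caspase 3/7 measured by Caspase-Glo luminescence after 1 h at room temperature. Normalized to DMSO and 10 uM staurosporine; AC50 from Hill fit.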

[15] = Cellular Toxicity (caspase-3) Mesangial (AID 660)
Method in brief: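 Human renal glomerular mesangial cells, 1000/well, 5 h at 37 C before 16 h compound treatment. Caspase-Glo 3/7 luminescence after 20 min; normalized to DMSO and 100 uM tamoxifen, AC50 from Hill fit.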

[16] = Cellular Toxicity (caspase-3) SK-N-SH (AID 661); settings: SK-N-SH caspase-3 activation, qHTS; caspase-3 activation: at 91.7 µM (top of the series), DMSO as zero, staurosporine as full; note: potency is the fitted concentration of half-maximal effect;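 for caspase-3 activation: 0% = DMSO basal and 100% = 10 µM staurosporine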
Method in brief: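 Human SK-N-SH neuroblastoma cells, 1500/well, were exposed to compounds for 16 hours at 37 °C. Caspase-Glo 3/7 luminescence was normalized to DMSO (basal) and 10 uM staurosporine (100%), and AC50 came from a Hill fit.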

[17] = Cellular Toxicity (caspase-3) H-4-II-E (AID 663);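 note: cells exposed to compound for 16 hr before readout; 0% = DMSO basal and 100% = 100 µM tamoxifen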
Method in brief: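 Rat hepatoma H-4-II-E cells (1500/well) plated 5 hr, then exposed to compound titrations for 16 hr at 37 °C. Caspase-Glo 3/7 luminescence read after 20 min at RT; data normalized to DMSO and 100 uM tamoxifen, AC50 from Hill fits.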

[18] = Cellular Toxicity (caspase-3) N2a (AID 665);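 note: compound exposure lasted 16 h at 37 °C before readout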
Method in brief: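 Mouse N2a neuroblastoma cells, 1500 per well, treated 16 h at 37 °C in complete medium; caspase-3/7 activity by Caspase-Glo luminescence after 1 h. Normalized to DMSO and 10 uM staurosporine; AC50 from Hill fits.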

[19] = Cellular Toxicity (caspase-3) NIH 3T3 (AID 666);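 note: caspase signal read after 16 h compound exposure; 0% = DMSO basal and 100% = 100 µM tamoxifen stimulation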
Method in brief: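 Mouse NIH 3T3 fibroblasts (1000/well) treated 16 h at 37 C; caspase-3/7 activity measured by Caspase-Glo 3/7 luminescence after 20 min. Normalized to DMSO and 100 uM tamoxifen; AC50 from Hill fits.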

[20] = Cellular Toxicity (caspase-3) Renal Proximal Tubule (AID 667);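 note: cells exposed to compound for 16 hours at 37 °C before detection; 0% = DMSO basal and 100% = 10 µM staurosporine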
Method in brief: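 Freshly isolated primary rat kidney proximal tubule cells, 1000/well, treated 16 hr at 37 °C, then Caspase-Glo 3/7 luminescence after 1 hr. Normalized to DMSO and 10 uM staurosporine; AC50 from Hill fit.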

Cc1scc2c1N(C(=O)CN1CCN(C)CC1)c1ccccc1NC2=O
inactive: Potency [1] | Potency [2] | outcome [4]
active: Potency [3] 2.51 µM | Potency [5] 5.01 µM
inactive and 3.98 µM (active): Potency [6]

C[N+](C)(C)CCOC(N)=O
inactive: Potency [2] | outcome [4] | Potency [6]

C[C@]12CCC(=O)C=C1CC[C@@H]1[C@@H]2CC[C@@]2(C)[C@H]1CC[C@]2(O)C(=O)CO
inactive: Potency [2]

Cc1nc2c([nH]1)c(=O)n(C)c(=O)n2Cc1ccco1
inactive: Potency [1] | Potency [2] | Potency [6]
active: Potency [7] 0.0631 µM

OCCN1CCN(CCCN2c3ccccc3C=Cc3ccccc32)CC1
inactive: Potency [2] | Potency [8]

CC(=O)OC(C)C[N+](C)(C)C (centres undefined)
inactive: outcome [4]

CCCCCCCC/C=C\CCCCCCCC(=O)NCc1ccc(O)c(OC)c1
inactive: Potency [1] | Potency [8]
active: Potency [5] 3.16 µM

CCN(CC)CC(=O)Nc1c(C)cccc1C
inactive: Potency [1] | Potency [2] | Potency [7]

CC(C)NCC(O)c1cc(O)cc(O)c1 (centres undefined)
inactive: outcome [4]

C(=C\c1ccccc1)/CN1CCN(C(c2ccccc2)c2ccccc2)CC1
inactive: Potency [2]

N[C@@H](COP(=O)(O)O)C(=O)O
inactive: Potency [2] | Potency [8] | Potency [7] | Potency [6]

C[C@H](CS)C(=O)N1CCC[C@H]1C(=O)O
inactive: Potency [2] | Potency [3] | outcome [4] | Potency [5] | Potency [6]

COc1ccc2c(c1OC)C(=O)O[C@@H]2[C@H]1c2c(cc3c(c2OC)OCO3)CCN1C
active: Potency [3] 0.126 µM | Potency [6] 0.158 µM

CCCCCN(CCCCC)C(=O)C(CCC(=O)O)NC(=O)c1ccc(Cl)c(Cl)c1 (centres undefined)
inactive: outcome [4]

O=c1[nH]c(=O)n([C@H]2C[C@H](O)[C@@H](CO)O2)cc1Br
inactive: outcome [9] | Potency [10] | outcome [11] | outcome [12] | outcome [13] | Potency [14] | outcome [15] | caspase-3 activation [16] -0.482% | outcome [17] | outcome [18] | outcome [19] | outcome [20] | Potency [2] | outcome [4] | Potency [7]

COc1cc2c(cc1OC)-c1cc(=Nc3c(C)cc(C)cc3C)n(C)c(=O)n1CC2
inactive: Potency [2] | Potency [8]
active: Potency [3] 1.26 µM | Potency [7] 5.62 µM

Cc1ccc(Cl)c(Nc2ccccc2C(=O)O)c1Cl
active: Potency [3] 7.94 µM and 1.26 µM | Potency [8] 20 µM and 12.6 µM and 25.1 µM
inactive: Potency [2] | outcome [4]

CCc1c(C)[nH]c2c1C(=O)C(CN1CCOCC1)CC2 (centres undefined)
inactive: Potency [2]

CCCCOCCOCCOCc1cc2c(cc1CCC)OCO2
inactive: outcome [9] | Potency [10] | outcome [11] | outcome [12] | outcome [13] | Potency [14] | outcome [15] | caspase-3 activation [16] 1.34% | outcome [17] | outcome [18] | outcome [19] | outcome [20]

Cc1nc2sccn2c(=O)c1CCN1CCC(=C(c2ccc(F)cc2)c2ccc(F)cc2)CC1
inactive: Potency [2] | Potency [8]
active: Potency [5] 10 µM | Potency [7] 5.01 µM

C=CCc1ccccc1OCC(O)CNC(C)C (centres undefined)
inactive: outcome [4]

NC(=Nc1ccccc1)Nc1ccccc1
inactive: outcome [9] | Potency [10] | outcome [11] | outcome [12] | outcome [13] | Potency [14] | outcome [15] | caspase-3 activation [16] 0.122% | outcome [17] | outcome [18] | outcome [19] | outcome [20] | outcome [4]

C[C@]12C=CC(=O)C=C1CC[C@H]1[C@@H]3C[C@@H](O)[C@](O)(C(=O)CO)[C@@]3(C)C[C@H](O)[C@@]12F
inactive: Potency [2] | Potency [8]

Nc1ncn([C@@H]2O[C@H](CO)[C@@H](O)[C@H]2O)c(=O)n1
inactive: outcome [9] | outcome [11] | outcome [12] | outcome [13] | Potency [14] | outcome [15] | outcome [17] | outcome [18] | outcome [19] | outcome [20] | Potency [2]
active: Potency [10] 2 µM | Potency [16] 31.6 µM

CCCN(CCC)C(=O)C(CCC(=O)O)NC(=O)c1ccccc1 (centres undefined)
inactive: outcome [4]

Fc1ccc(C(c2ccc(F)cc2)N2CCN(C/C=C/c3ccccc3)CC2)cc1
inactive: outcome [4]

CC(=O)Oc1cc(C(C)C)c(OCCN(C)C)cc1C
inactive: Potency [1] | Potency [2] | Potency [7]

Nc1c2c(nc3ccccc13)CCCC2O (centres undefined)
inactive: outcome [4]

CCCCNc1c(C(=O)OCC)c(C)nc2c1cnn2CC
inactive and 199 nM (active): Potency [5]
inactive: Potency [2] | Potency [8]

CC(C)(Oc1ccc(CCNC(=O)c2ccc(Cl)cc2)cc1)C(=O)O
inactive: Potency [1] | outcome [4]

COC(=O)[C@H]1[C@H]2C[C@@H]3c4[nH]c5cc(OC)ccc5c4CCN3C[C@H]2C[C@@H](OC(=O)c2cc(OC)c(OC)c(OC)c2)[C@@H]1OC
inactive: outcome [11] | outcome [12] | outcome [15] | outcome [18] | outcome [19] | outcome [20] | Potency [2] | Potency [8]
active: Potency [14] 31.6 µM | caspase-3 activation [16] 87.8%

C[C@]12CCC(=O)C=C1CC[C@@H]1[C@@H]2C(=O)C[C@@]2(C)[C@H]1CC[C@]2(O)C(=O)CO
inactive: Potency [2] | Potency [8] | Potency [7]

CCCNC(C)C(=O)Nc1ccccc1C (centres undefined)
inactive: outcome [4]

CN(C)CCN(Cc1cccs1)c1ccccn1
inactive: Potency [1] | Potency [3] | outcome [4]
